Tests used:
Experiment in all cases: log2 ratio of Biotin-Ahx-Ub-VS probe labelling (fragment/DMSO); higher = less target engagement (more negative = stronger competition), active = hit call of the paper (q ≤ 0.05, log2 ratio ≤ -1)
Settings in all cases: compound concentration: 200 uM; treatment time: 3 h
USP19 = molecular target: T1, USP19 (UniProt O94966)
T1 sequence (whole entry): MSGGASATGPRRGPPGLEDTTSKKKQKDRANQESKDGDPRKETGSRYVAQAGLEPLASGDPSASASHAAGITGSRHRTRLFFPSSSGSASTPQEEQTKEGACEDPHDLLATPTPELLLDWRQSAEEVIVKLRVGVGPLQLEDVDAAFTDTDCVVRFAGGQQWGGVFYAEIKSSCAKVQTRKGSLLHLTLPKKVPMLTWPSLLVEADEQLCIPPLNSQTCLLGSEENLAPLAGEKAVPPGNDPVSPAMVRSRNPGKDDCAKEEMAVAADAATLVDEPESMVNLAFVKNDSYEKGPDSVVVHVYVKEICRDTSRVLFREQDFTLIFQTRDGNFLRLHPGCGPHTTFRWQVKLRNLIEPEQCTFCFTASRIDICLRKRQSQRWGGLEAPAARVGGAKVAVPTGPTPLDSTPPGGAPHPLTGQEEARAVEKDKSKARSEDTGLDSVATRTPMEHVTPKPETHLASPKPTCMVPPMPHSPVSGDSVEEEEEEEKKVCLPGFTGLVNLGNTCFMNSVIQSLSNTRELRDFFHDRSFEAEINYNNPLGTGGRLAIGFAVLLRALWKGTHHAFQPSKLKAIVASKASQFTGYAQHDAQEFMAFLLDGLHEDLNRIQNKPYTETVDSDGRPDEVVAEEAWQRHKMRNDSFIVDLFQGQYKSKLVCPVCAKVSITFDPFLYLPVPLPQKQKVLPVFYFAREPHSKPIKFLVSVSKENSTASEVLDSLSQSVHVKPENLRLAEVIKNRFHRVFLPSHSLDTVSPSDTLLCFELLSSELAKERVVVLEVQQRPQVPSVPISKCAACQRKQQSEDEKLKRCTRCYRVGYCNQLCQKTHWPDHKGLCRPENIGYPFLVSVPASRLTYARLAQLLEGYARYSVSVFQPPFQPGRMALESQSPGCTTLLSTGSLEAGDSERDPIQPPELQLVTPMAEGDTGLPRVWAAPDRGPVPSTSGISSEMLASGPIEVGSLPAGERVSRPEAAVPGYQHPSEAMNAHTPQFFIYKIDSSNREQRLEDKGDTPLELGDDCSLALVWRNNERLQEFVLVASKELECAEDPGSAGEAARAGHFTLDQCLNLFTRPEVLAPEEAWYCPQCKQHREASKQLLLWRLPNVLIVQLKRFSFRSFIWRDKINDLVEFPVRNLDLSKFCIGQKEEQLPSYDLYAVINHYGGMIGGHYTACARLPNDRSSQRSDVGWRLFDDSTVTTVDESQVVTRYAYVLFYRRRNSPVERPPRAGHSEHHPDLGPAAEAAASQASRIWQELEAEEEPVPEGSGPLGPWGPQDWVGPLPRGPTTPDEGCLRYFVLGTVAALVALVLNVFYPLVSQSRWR
Outline: (§1)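 Labelling with Biotin-Ahx-Ub-VS (0.5 µM final, 1 h) followed a 3 h triplicate treatment of HEK293T lysate (495 µg per sample, Tris/CHAPS/IGEPAL buffer with protease inhibitors) with fragment at 200 µM or vehicle. Labelled DUBs were NeutrAvidin-enriched, digested with LysC and trypsin, and run by diaPASEF LC-MS/MS. The values, average log2 fragment/vehicle ratios by unpaired t-test, come from global-median-normalised Spectronaut label-free quantities. Proteins with ≥2 unique peptides were used.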

USP22 = molecular target: T2, USP22 (UniProt Q9UPT9)
T2 sequence (whole entry): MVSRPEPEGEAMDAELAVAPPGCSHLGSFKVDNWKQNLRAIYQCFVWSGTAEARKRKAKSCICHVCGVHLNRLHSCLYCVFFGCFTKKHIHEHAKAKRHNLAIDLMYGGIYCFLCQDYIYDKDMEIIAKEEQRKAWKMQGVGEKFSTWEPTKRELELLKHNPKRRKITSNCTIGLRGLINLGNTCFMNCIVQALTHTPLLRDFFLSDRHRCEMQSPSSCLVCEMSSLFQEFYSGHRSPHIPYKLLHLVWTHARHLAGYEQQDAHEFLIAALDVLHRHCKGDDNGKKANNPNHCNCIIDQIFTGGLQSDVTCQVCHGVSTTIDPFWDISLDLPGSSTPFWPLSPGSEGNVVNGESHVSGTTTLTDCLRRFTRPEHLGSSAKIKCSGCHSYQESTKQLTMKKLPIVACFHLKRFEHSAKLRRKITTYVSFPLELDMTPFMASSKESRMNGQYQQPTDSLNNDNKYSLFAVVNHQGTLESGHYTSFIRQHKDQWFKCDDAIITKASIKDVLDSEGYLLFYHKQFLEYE
Outline: as §1

USP24 = USP24 (UniProt Q9UPU5)
Sequence of USP24 (Q9UPU5 whole entry): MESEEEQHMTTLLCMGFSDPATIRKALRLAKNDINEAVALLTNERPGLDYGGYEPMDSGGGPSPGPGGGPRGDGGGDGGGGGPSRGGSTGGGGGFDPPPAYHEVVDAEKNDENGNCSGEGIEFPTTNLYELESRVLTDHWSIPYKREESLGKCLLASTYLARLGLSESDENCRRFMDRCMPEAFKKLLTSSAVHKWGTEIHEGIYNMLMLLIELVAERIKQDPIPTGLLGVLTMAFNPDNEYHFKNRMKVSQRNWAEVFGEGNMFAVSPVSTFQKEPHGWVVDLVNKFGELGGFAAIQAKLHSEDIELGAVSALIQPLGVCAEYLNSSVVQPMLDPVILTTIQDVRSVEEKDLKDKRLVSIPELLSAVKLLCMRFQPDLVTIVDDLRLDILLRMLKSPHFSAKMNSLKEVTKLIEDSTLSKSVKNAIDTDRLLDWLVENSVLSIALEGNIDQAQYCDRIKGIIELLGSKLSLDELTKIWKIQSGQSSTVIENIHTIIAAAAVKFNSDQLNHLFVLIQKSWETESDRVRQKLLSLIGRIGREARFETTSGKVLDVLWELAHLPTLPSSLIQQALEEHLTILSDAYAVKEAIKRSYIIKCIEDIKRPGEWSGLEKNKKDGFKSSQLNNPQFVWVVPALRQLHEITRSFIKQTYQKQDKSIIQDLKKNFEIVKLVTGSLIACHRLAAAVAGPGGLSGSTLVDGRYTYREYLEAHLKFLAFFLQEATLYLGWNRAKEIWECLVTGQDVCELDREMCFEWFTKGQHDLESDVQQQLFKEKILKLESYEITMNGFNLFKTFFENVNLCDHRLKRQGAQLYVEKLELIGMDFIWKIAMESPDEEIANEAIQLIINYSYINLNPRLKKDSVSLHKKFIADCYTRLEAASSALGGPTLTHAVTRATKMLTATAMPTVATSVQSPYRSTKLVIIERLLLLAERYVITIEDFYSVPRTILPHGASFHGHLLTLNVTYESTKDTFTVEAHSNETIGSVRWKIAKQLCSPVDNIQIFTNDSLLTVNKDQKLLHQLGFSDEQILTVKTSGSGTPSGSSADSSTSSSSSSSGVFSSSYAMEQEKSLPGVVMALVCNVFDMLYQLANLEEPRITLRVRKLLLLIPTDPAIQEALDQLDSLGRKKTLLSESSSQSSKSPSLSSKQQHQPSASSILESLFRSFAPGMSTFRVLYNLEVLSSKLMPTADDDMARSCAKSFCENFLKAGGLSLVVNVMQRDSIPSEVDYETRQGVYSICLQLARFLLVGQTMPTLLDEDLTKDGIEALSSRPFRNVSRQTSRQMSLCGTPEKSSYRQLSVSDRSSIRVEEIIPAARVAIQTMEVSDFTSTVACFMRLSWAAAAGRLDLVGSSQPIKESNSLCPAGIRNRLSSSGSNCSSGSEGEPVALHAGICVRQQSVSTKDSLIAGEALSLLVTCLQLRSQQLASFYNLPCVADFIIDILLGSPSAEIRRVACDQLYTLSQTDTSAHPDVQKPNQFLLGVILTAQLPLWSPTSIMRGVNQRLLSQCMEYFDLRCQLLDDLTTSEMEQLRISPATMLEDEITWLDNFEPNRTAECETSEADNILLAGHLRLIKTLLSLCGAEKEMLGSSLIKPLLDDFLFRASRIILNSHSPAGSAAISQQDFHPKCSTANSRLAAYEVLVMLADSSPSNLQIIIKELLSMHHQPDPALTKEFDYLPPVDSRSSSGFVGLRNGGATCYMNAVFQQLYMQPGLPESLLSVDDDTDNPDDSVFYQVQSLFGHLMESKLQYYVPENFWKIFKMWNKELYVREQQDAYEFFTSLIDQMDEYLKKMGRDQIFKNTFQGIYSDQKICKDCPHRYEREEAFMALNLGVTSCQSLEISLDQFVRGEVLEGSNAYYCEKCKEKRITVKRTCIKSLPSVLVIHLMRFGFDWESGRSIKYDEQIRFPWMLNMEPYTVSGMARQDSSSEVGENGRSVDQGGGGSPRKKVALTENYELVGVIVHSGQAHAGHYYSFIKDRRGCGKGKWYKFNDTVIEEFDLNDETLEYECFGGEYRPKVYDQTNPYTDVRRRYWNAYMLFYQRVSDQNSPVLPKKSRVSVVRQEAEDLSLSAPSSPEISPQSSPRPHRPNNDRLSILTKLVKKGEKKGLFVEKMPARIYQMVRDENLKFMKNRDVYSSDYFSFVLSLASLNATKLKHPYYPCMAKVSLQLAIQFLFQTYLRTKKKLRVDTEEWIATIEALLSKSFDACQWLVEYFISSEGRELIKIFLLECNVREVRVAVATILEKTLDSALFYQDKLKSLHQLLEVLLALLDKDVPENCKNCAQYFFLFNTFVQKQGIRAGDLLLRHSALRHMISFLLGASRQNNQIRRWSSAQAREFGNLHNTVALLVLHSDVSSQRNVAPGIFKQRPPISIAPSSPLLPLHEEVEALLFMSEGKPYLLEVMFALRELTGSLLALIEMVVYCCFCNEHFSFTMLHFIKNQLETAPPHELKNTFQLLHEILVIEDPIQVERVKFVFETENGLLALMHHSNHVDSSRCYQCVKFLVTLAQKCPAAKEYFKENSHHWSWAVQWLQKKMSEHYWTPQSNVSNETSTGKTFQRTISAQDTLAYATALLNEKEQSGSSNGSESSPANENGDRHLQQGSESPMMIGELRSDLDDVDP
Outline: as §1

USP25 = molecular target: T3, USP25 (UniProt Q9UHP3)
T3 sequence (whole entry): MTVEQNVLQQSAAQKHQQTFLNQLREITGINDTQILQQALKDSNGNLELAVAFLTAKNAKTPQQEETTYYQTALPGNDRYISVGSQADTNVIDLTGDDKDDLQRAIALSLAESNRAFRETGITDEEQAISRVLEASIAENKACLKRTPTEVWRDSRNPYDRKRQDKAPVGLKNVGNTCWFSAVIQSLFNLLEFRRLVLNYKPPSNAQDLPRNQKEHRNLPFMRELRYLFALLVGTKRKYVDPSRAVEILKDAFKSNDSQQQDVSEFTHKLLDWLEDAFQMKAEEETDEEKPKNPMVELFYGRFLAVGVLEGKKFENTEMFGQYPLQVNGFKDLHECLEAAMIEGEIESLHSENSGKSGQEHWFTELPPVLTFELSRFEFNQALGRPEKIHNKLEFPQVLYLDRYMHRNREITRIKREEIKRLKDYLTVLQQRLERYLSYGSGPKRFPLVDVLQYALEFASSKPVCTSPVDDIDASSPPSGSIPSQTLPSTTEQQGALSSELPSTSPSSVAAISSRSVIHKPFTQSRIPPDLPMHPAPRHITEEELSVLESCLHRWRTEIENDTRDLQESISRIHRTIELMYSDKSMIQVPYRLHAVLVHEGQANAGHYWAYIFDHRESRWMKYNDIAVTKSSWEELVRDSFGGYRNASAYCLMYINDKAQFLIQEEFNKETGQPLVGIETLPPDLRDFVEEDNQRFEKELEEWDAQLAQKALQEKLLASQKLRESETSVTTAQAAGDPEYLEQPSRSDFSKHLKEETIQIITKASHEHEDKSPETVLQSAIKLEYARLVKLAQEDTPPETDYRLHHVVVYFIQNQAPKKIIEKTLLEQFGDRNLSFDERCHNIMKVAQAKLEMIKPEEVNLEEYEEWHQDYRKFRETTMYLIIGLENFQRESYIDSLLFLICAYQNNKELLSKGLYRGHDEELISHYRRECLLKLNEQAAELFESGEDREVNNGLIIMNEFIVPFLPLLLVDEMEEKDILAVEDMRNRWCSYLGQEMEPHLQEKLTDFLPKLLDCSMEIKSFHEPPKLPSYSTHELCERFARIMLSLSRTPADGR
Outline: as §1

USP28 = molecular target: T4, USP28 (UniProt Q96RU2)
T4 sequence (whole entry): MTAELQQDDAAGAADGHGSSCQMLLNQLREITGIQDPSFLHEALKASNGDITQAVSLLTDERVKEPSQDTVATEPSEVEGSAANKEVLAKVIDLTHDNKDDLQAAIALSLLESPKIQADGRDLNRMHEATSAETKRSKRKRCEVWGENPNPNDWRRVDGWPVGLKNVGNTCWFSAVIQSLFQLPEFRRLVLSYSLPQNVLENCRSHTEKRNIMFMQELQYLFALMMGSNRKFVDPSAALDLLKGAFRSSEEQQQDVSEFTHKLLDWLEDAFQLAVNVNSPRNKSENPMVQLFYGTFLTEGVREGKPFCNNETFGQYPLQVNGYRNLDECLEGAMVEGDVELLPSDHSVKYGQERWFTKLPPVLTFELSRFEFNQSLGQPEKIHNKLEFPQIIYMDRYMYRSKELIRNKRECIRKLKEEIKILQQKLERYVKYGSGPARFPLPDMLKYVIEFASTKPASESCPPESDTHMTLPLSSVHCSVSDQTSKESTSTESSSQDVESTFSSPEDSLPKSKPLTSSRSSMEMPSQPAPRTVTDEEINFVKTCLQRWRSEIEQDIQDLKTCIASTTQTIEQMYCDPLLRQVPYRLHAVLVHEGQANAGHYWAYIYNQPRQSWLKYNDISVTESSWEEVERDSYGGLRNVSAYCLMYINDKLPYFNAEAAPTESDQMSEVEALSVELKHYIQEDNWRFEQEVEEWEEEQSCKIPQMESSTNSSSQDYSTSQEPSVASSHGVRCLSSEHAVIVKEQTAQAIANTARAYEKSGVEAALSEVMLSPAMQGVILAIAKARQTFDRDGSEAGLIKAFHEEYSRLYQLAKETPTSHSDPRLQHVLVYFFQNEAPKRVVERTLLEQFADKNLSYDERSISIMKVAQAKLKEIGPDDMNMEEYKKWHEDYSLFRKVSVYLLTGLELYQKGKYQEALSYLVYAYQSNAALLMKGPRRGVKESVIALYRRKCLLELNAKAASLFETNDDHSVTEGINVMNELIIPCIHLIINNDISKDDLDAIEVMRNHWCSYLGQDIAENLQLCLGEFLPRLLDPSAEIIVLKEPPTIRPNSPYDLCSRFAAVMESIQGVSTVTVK
Outline: as §1

Measured: log2 ratio of Biotin-Ahx-Ub-VS probe labelling

CC(NC(=O)CCl)c1ccc2[nH]ncc2c1 (stereo not given)
inactive: USP19 -0.529 | USP22 0.0735 | USP24 -0.886 | USP25 -0.509 | USP28 -0.901

From the supplement of paper PMC11732987, “Enantioselective OTUD7B fragment discovery through chemoproteomics screening and high-throughput optimisation” (Communications Chemistry, 2025)
